Source: PMC4336329 (PLoS ONE, 2015)
Hit rate of the full screen: of about 310,000 compounds, about 2,200 (0.71%) showed an effect of 50% or more. The effect is printed as a negative number. Only a selection was taken, and strong results are over-represented in it overall.

Biological target: human ether-à-go-go-related gene (hERG) potassium channel (human, UniProt Q12809)
Assay: primary screen, population patch clamp on CHO cells stably expressing hERG; higher = less effect of the substance

human ether-à-go-go-related gene (hERG) potassium channel, sequence (Q12809 whole entry, looked up): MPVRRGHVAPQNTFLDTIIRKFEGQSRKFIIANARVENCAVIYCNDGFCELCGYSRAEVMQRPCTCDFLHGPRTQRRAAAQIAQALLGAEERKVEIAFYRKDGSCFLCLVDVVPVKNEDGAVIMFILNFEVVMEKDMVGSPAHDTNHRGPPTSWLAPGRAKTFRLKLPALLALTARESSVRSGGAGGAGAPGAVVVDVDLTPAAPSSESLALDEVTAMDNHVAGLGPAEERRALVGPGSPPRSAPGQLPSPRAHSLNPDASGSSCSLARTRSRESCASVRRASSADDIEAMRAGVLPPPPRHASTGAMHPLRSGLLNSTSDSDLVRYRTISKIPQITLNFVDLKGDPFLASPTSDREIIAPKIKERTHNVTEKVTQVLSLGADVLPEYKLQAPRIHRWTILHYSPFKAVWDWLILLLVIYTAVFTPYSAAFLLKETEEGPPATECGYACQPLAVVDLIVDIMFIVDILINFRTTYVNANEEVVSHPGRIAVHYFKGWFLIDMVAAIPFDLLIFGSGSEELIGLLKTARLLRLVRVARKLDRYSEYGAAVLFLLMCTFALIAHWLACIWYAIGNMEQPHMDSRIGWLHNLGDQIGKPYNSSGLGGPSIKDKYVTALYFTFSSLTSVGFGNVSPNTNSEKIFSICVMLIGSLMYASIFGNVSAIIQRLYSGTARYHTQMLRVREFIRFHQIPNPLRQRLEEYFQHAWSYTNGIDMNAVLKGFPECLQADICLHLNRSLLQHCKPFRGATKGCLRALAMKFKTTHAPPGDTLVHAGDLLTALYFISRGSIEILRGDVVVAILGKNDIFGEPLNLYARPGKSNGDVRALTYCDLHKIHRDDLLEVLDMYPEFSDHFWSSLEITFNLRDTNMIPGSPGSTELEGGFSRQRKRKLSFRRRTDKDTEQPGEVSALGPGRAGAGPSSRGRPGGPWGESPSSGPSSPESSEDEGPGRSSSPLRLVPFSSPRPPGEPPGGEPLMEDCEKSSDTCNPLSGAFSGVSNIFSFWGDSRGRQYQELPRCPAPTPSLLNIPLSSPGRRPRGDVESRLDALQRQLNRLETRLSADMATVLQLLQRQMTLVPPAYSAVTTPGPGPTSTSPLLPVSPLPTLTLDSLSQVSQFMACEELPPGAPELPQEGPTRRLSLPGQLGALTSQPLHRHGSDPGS

Structure (SMILES)	hERG current change (%, negative = inhibition) at 1uM
O=C(CN1CCCCC1)NCC(=O)Nc1ccc(Br)cc1C(=O)c1ccccc1	-77.2%
N=c1c2c(-c3ccccc3)c(-c3ccccc3)n(Cc3ccccc3)c2ncn1CCCn1ccnc1	-32%
COc1ccc2[nH]c(CN3CCN(CC=C(C)C)C(CCO)C3)c(C)c2c1 (centres unmarked)	10.7%
COc1ccc(N2CCN(Cc3oc(CO)cc(=O)c3O)CC2)cc1	2.29%
C=CCn1c(SCC(=O)O)nnc1-c1cccs1	9.03%
CC1CN(C(=O)C(Sc2ccccc2)c2ccccc2)CC(C)O1 (centres unmarked)	5.46%
CN1CCN(C(=O)/C(=C/c2ccc(F)cc2)NC(=O)c2ccccc2)CC1	-80.8%
COCCn1c(SCc2ccccc2)nc2c1c(=O)[nH]c(=O)n2C	11.8%
CCOC(=O)C1CCCN(c2c(N3CCN(C)CC3)c(=O)c2=O)C1 (centres unmarked)	10.2%
c1ccc(-c2oc3ncnc(NCCCN4CCOCC4)c3c2-c2ccccc2)cc1	0.244%
COc1ccc(C(=O)NC2CC3CCCC(C2)N3CC(C)C)cc1 (centres unmarked)	-13.5%
Cc1cccc(NC(=O)CCN2CCN(C)CC2)c1.Cl	14.1%
COC(=O)c1cc(NC(=O)C2(S(=O)(=O)c3ccc(C)cc3)CC2)cc(C(=O)OC)c1	0.157%
CC1CCc2c(sc3c2C2=NS(=O)(=O)CCN2C=N3)C1 (centres unmarked)	15%
CC(C)N(CCNC(=O)COc1ccc2oc3c(c2c1)CCCC3)C(C)C	-52.7%
Cc1cc(NC(=O)CCC(=O)N(c2cccnc2)C(C(=O)NC2CCCC2)c2ccccc2F)no1 (centres unmarked)	8.56%
O=C(CCN1CCN(c2ccccc2)CC1)Nc1ccc(Cl)cc1	9.14%
CSc1nnc2c3cc(F)ccc3n(Cc3ccccc3)c2n1	7.64%
C=CCn1c(SCC(=O)C(C)(C)C)nnc1-c1cccs1	-9.56%

Structure (SMILES)	hERG current change (%, negative = inhibition) at 1uM
Cc1nc2ccc3nc(NC(=O)c4ccc5c(c4)OCCO5)sc3c2s1	9.46%
CCOC(=O)N1CCN(C(=O)/C(=C/c2ccc(OC)cc2)NC(=O)c2ccccc2)CC1	-27.1%
COc1ccc(CC2(CO)CCN(Cc3cccc(OC)c3OC)CC2)cc1	-17.3%
O=[N+]([O-])c1cccc(CN2CCC(Cc3ccccc3)CC2)c1	-45.6%
Cc1ccc(-n2nnnc2SCc2ccc(C(=O)O)cc2)cc1C	-80.9%
O=C(COC(=O)CCC(=O)c1ccc(F)cc1)Nc1nnc(-c2ccccc2)o1	-0.682%
CCCN1CCN(c2ccc([N+](=O)[O-])cc2C#N)CC1	-57.8%
O=C(OCC(=O)N1CCOCC1)c1ccccc1O	13.6%
C/C(=N\N1C(=O)CSC1=S)c1ccc(Br)cc1	1.48%
CCOc1ccc(CN2CCN(Cc3cc4c(cc3Cl)OCO4)CC2CCO)cc1 (centres unmarked)	-62.9%
Cc1ccc2c(c1)c1c3n2CCN=C3CCC1.Cl	-65.6%
COc1cccc(NC(=S)N(CCCN2CCOCC2)C(C)c2cc3ccccc3o2)c1 (centres unmarked)	10.6%
COc1ccccc1NC(=O)C(C)N1CCN(C/C=C/c2ccccc2)CC1 (centres unmarked)	-75.2%
CNC(=S)Nc1cc(C(=O)N2CCCC2)ccc1N1CCCC1	2.01%
COc1cccc(CCNC(=O)c2ccc(C#N)cc2)c1	8.19%
CCc1nnc(NC(=O)CN2CCN(C(=O)c3ccccc3)CC2)s1	10.9%
CCOC(=O)C1CCN(c2cc(C)nc3ccc(OC)cc23)CC1	-56.1%
COc1ccc(-c2nn(-c3ccccc3)cc2/C=N/Nc2ccc3ccccc3n2)cc1OC	7.59%
CCOc1ccc(N(CC(=O)OC)S(=O)(=O)c2ccc(OC)c(OC)c2)cc1	-0.463%

Structure (SMILES)	hERG current change (%, negative = inhibition) at 1uM
Cc1ccc(NC(=O)c2noc(C(C)C)c2[N+](=O)[O-])cc1	4.81%
O=C(NCc1cccnc1)C12CC3CC(CC(Cl)(C3)C1)C2	19%
CC(=O)Nc1ncc(Cc2cccc(Cl)c2)s1	9.23%
Cc1cc(NC(=O)CSc2nc3c(c(=O)n2-c2ccc(Br)cc2)SCC3)no1	6.41%
Cc1oc(-c2ccccc2F)nc1CN1CCC(C(=O)NCc2ccco2)CC1	-9.53%
O=C(NCCCN1CCCC1=O)c1ccc(Cl)c(S(=O)(=O)N2CCCCC2)c1	9.57%
CCOc1ccccc1NC(=O)N1CCC(C(=O)c2ccc(F)cc2)CC1	9.5%
CCCCN1C(Nc2ccccc2)=NC[C@@H]1Cc1ccccc1	-44.2%
COC(=O)[C@H]1C[C@H](C(=O)O)[C@@H](C)C1(C)C	9.34%
COCCNC(=O)c1cccc(OC2CCN(Cc3ccc(OC(F)F)cc3)CC2)c1	-75.4%
O=C(O)c1ccc2c(c1)OCCOCCOCCOCCOCCO2	-12.4%
COc1cc(/C=N/Nc2nn3cnnc3c3ccccc23)ccc1O	20.3%
O=[N+]([O-])c1ccccc1/C=C\C=N\N1CCN(c2ccccc2)CC1	-7.95%
CCOC(=O)N1CCN(CC(=O)Nc2ccc(F)cc2)CC1	-73%
CCCCN(C(=O)COC(=O)c1ccc(C=O)cc1)c1c(N)n(CCC)c(=O)[nH]c1=O	11%
COc1ccc(C(=O)c2c3ccc(C(F)(F)F)cc3[n+]([O-])n2CCCC(N)=O)cc1	-21.6%
Cl.Clc1ccc(CN2C3=NCCCN3c3ccccc32)cc1	-54.3%
CCOC(=O)c1oc2ccc(S(=O)(=O)Nc3ccc4c(c3)n(C)c(=O)n4C)cc2c1C	2.26%
